Screens (PubChem BioAssay)
Most compounds without a hit are left out; they make up all but 3.4% or so of the library.
FBW7 activator – human FBW7 E3 ligase activation, primary screen | Q969H0 | normalized activity (activation), % at 26.1 µM | AlphaScreen FBW7–phospho-cyclin E peptide binding, activator screen | 650,000 tested, 0.13% active; in the data active means normalized activity above about 1.9%;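 further: purified mutant Fbw7 with reduced substrate affinity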
MITF inh – inhibitors of human MITF. O75030. AlphaScreen MITF homodimerization, bead proximity signal. inhibition, % at 2.6 µM. 650,000 tested, 0.91% active; in the data active means inhibition above about 50%
Target sequence (O75030 whole entry, looked up): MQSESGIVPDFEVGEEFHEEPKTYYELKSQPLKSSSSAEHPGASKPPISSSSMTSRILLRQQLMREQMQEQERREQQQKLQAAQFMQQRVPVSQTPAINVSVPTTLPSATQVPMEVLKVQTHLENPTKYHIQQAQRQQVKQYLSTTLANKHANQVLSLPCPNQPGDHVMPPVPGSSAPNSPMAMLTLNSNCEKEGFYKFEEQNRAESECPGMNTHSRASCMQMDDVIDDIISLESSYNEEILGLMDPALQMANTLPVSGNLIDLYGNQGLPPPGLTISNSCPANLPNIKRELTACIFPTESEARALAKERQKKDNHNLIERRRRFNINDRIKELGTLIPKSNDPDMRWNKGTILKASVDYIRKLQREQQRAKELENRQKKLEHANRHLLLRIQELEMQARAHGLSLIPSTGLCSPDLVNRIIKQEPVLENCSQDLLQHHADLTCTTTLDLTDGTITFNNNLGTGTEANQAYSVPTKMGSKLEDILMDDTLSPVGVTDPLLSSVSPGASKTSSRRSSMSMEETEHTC
TEAD-YAP block – TEAD-YAP interaction inhibition. inhibition, % at 9.12 µM. AID 1259422. 640,000 tested, 1.4% active. HEK-TIYL cells, TEAD-Gal4/YAP UAS-luciferase luminescence; in the data active means inhibition above about 32%
GPR151 activ – activators of human GPR151; activation, % at 11.2 µM; 650,000 tested, 1% active; PathHunter beta-arrestin GPR151 cells, luminescence; Q8TDV0; in the data active means activation above about 4.9%
Hits are given with their value; . = inactive.

SMILES | FBW7 activator | MITF inh | TEAD-YAP block | GPR151 activ
O=C1CSC(=S)N1CCCCCCN1C(=O)CSC1=S | . | . | . | .
Oc1c(I)cc(I)c2cccnc12 | . | . | 52 | .
CN1C(=O)/C(=C2\SC(=S)N(CC(=O)O)C2=O)c2ccccc21 | . | . | . | .
O=C(N/N=C/c1ccccc1O)c1ccccn1 | . | . | . | .
COc1cc(C(=O)/C=C/Nc2ccc(C)cc2O)cc(OC)c1OC | . | . | 49.5 | .
CC1=CC2=NC(=O)/C(=C\c3ccc(C)o3)C(=N)N2O1 | . | . | . | .
COc1cc(/C=c2/sc3nc4c(C)c(C)ccc4n3c2=O)cc(OC)c1OC(C)=O | . | . | . | .
CCN1/C(=C/c2cccc[n+]2C)C=Cc2ccccc21 | . | . | 75.2 | .
CCN(CC)C(=O)c1cn(CCC#N)nc1-c1ccc(F)cc1 | 2.1 | . | . | .
CCc1ccc(C2=NC(c3ccc(F)cc3)NC(c3cc(Br)ccc3O)C2)cc1 (configuration not stated) | . | . | . | .
O=C(O)CSc1nc2ccccc2n1CC(=O)N1CCOCC1 | . | . | . | .
Cn1c(=O)n(Cc2ccccc2)c(=O)c2c1nc(NN)n2Cc1ccccc1 | . | . | . | .
Cc1cc(=O)oc2c1ccc1oc(C(=O)c3ccccc3)c(C)c12 | . | . | 48.6 | .
CCC(C)(C)NCC(=O)Nc1ccc(OC(F)(F)F)cc1 | . | . | . | .
O=C(Oc1cccc(NC(=O)c2ccccc2Cl)c1)c1cccc(S(=O)(=O)N2CCCCC2)c1 | . | . | 54 | .
CCOC(=O)CC1COCCN1Cc1cn[nH]c1-c1ccc2cc(OC)ccc2c1 (configuration not stated) | . | . | 46 | .
O=C(COn1nnc2ccc([N+](=O)[O-])cc21)Nc1nc2ccccc2s1 | . | . | . | .
Cc1ccc(CC(=O)N2CC(=O)Nc3ccccc32)cc1 | . | . | 45 | .
COC(=O)CSCC(=O)Nc1nc2ccccc2s1 | . | . | . | .
CCOc1ccccc1-c1c2cc(O)c(=O)cc-2oc2cc(O)c(O)cc12 | . | 103 | . | .
CCCCOC(=O)c1cccc(NC(=O)c2ccc(Cl)cc2Cl)c1 | . | . | . | .
COc1ccccc1C(=O)NCCn1cc(SCC(=O)Nc2ccc(C)cc2)c2ccccc21 | . | . | . | .
COC(=O)c1ccc2c(=O)n(C(C)c3ccccc3)c(=S)[nH]c2c1 (configuration not stated) | . | . | . | .
COc1ccc(N2C(=O)CSC2c2cccc(F)c2)c(OC)c1 (configuration not stated) | . | . | . | .
FC(F)(F)Oc1cccc(-c2nccc(NCc3cccc(C(F)(F)F)c3)n2)c1 | . | . | 50 | .
SMILES | FBW7 activator | MITF inh | TEAD-YAP block | GPR151 activ
CN(C)c1cccc(Nc2nc(NCc3ccccc3)c3[nH]cnc3n2)c1 | 2.4 | . | . | .
Cc1c(C(=O)N2CCC(C(N)=O)(N3CCCCC3)CC2)sc2ncnc(N3CCN(c4ccccc4)CC3)c12 | . | . | . | .
CCOc1ccc(NC(=O)C2C3C=CC4(O3)C2C(=O)N(CCc2ccc(C)cc2)C4C(=O)NC2CCCCC2)cc1 (configuration not stated) | . | . | . | .
COc1cc(N)cc2sc(NC(C)=O)nc12 | . | . | . | .
O=C1NC2(CCN(C(=O)CC3NC(=O)c4ccccc43)CC2)Oc2ccccc21 (configuration not stated) | . | . | . | .
O=C(Nc1cccc(O)c1)c1cc(-c2ccc(Cl)cc2)on1 | . | . | 81 | .
COc1ccc(N(/C=C2\Sc3ccccc3C2=O)C(C)=O)cc1 | . | . | 51.4 | .
Cc1nnc(N/N=C/c2cc(Cl)ccc2O)[nH]c1=O | . | 127.2 | 91.6 | .
CN1C(=O)N(C)C(NNC(N)=S)C1NNC(N)=S (configuration not stated) | . | . | 87.7 | .
COc1ccc(/C=C2/N=C(C3CCCCC3)OC2=O)cc1 | . | . | . | .
Cc1ccccc1C(=O)NNC(=O)Cc1ccc(-c2ccccc2)cc1 | . | . | . | .
COc1cc(C(=O)N/N=C/c2ccc(Br)s2)cc(OC)c1OC | . | . | 59 | .
Cc1c(C(=O)Nc2c(F)cccc2F)sc2ncnc(N3CCN(c4ccccc4)CC3)c12 | . | . | . | .
CCOC(=O)C1CCCN(c2cc(Nc3cccc(OC)c3)c3c4c(onc24)-c2ccccc2C3=O)C1 (configuration not stated) | . | 64 | . | .
N#Cc1ccc(NC(=O)Nc2cccc(Cl)c2)cc1 | . | . | . | .
O=c1cc(-c2ccccc2)oc2c(O)c(O)ccc12 | . | . | 43 | .
COc1ccc2c(c1)c(=O)oc1cc(OCC(=O)O)ccc12 | . | . | . | .
CCc1c(C)sc2ncn(C3CCN(C(=O)C4CCCC(OC)C4)CC3)c(=O)c12 (configuration not stated) | . | . | 41.8 | .
Cc1cccc(/C=N/NC(=O)c2ccccn2)c1O | . | . | 55 | .
Cc1ccc(/C=N/NC(=O)c2cc(-c3ccccc3)n[nH]2)cc1 | . | . | . | .
CCCC(=O)N(CC)c1ccccc1C | . | . | . | .
CCCCCc1c2c(C)c(C(=O)OCC)nc-2cc2n1CC(C)=C2C | . | . | 41 | .
CSc1nnc(NC(=O)c2ccc(C)cc2)s1 | . | . | 76 | .
Cc1c(N)cccc1-c1nc2ccccc2s1 | . | . | 35 | .
CCN1CCN(C(CC(C)C)c2nnnn2Cc2ccc(F)cc2)CC1 (configuration not stated) | . | . | 53 | .
SMILES | FBW7 activator | MITF inh | TEAD-YAP block | GPR151 activ
COc1ccc(-c2cc3ccc(O)cc3oc2=O)cc1OC | . | . | . | .
Nc1ccc(Oc2ccc3c(c2)C(=O)N(Cc2cccnc2)C3=O)cc1 | . | . | 35 | .
CCN(CC)S(=O)(=O)c1cccc(C(=O)N/N=C(\C)c2ccc(O)cc2O)c1 | . | . | . | .
CCOc1ccc(NC(=O)c2cc(S(=O)(=O)NCc3ccccc3Cl)ccc2F)cc1 | . | . | 44.9 | .
O=c1[nH]c(Nc2ccccc2)nnc1Cc1ccccc1Cl | . | . | . | .
COc1cc(-c2nc3ccc(C(=O)NCCc4ccc(C)cc4)cc3nc2-c2cc(OC)c(OC)c(OC)c2)cc(OC)c1OC | . | . | 37.9 | .
Cc1sc(NC(=O)c2ccc([N+](=O)[O-])cc2)nc1-c1ccccc1 | . | . | . | .
c1cnc2ccc(Nc3nc(NCCN4CCOCC4)c4ncn(-c5ccsc5)c4n3)cc2c1 | . | . | 48 | .
